Hit rate of the full screen: of about 5,500 compounds, about 2,000 (36%) were called active. Inconclusive results (about 18%) are left out. No stated cut-off is given here; in the data, active means normalized growth mostly below about 0.91 (no sharp cut-off); inconclusive means no clear call, values can overlap the other calls; inactive means mostly above about 0.92. This is one part of the list.
Assay: chemical genetic growth profiling, strain panel (AID 1159580);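 further: tested at 20 µM; growth read once vehicle control cultures reached saturation at 30 °C; 1 = growth at the plate median or of vehicle wells; lower values mean less growth of the strain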
Conditions: growth OD

Measured: normalized growth

NC(Cc1c[nH]c2ccccc12)C(=O)O (configuration not stated)
inactive: S. cerevisiae deletion strains, locus YJR075W, strain HOC1, active compounds read low 1 | S. cerevisiae deletion strains, locus YKL009W, strain mrt4, active compounds read low 1.01 | S. cerevisiae deletion strains, locus YKL068W, active compounds read low 0.99 | S. cerevisiae deletion strains, locus YKL085W, strain MDH1 (second series), active compounds read low 1.02 | S. cerevisiae deletion strains, locus YKL085W, strain MDH1, active compounds read low 1.02 | S. cerevisiae deletion strains, locus YKL160W, strain elf1, active compounds read low 1.02 | S. cerevisiae deletion strains, locus YKL190W, strain CNB1, active compounds read low 0.989 | S. cerevisiae deletion strains, locus YKR001C, strain vps1, active compounds read low 1 | S. cerevisiae deletion strains, locus YKR026C, strain gcn3, active compounds read low 1.02 | S. cerevisiae deletion strains, locus YKR091W, strain srl3, active compounds read low 1.02 | S. cerevisiae deletion strains, locus YLL001W, strain dnm1, active compounds read low 1.02 | S. cerevisiae deletion strains, locus YLL026W, active compounds read low 1.02 | S. cerevisiae deletion strains, locus YLL041C, strain sdh2, active compounds read low 1.01 | S. cerevisiae deletion strains, locus YLR027C, strain aat2, active compounds read low 1.01 | S. cerevisiae deletion strains, locus YLR039C, strain RIC1, active compounds read low 0.991 | S. cerevisiae deletion strains, locus YLR058C, strain SHM2, active compounds read low 0.975 | S. cerevisiae deletion strains, locus YLR102C, strain apc9, active compounds read low 0.992 | S. cerevisiae deletion strains, locus YLR113W, strain HOG1, active compounds read low 0.969 | S. cerevisiae deletion strains, locus YLR221C, strain rsa3, active compounds read low 1.01 | S. cerevisiae deletion strains, locus YLR258W, strain gsy2, active compounds read low 1.01 | S. cerevisiae deletion strains, locus YLR262C, strain YPT6 (second series), active compounds read low 1.03 | S. cerevisiae deletion strains, locus YLR262C, strain YPT6, active compounds read low 0.962 | S. cerevisiae deletion strains, locus YLR268W, strain sec22, active compounds read low 1.02 | S. cerevisiae deletion strains, locus YLR320W, strain mms22, active compounds read low 0.995 | S. cerevisiae deletion strains, locus YLR330W, strain CHS5, active compounds read low 0.99 | S. cerevisiae deletion strains, locus YLR342W, strain FKS1 (second series), active compounds read low 1.03 | S. cerevisiae deletion strains, locus YLR342W, strain FKS1, active compounds read low 1.02 | S. cerevisiae deletion strains, locus YLR357W, strain rsc2, active compounds read low 1.04 | S. cerevisiae deletion strains, locus YLR370C, strain arc18, active compounds read low 1.02 | S. cerevisiae deletion strains, locus YLR371W, strain rom2, active compounds read low 0.991 | S. cerevisiae deletion strains, locus YLR384C, strain iki3, active compounds read low 1.02 | S. cerevisiae deletion strains, locus YLR418C, strain cdc73, active compounds read low 1.04 | S. cerevisiae deletion strains, locus YML016C, strain PPZ1, active compounds read low 0.989 | S. cerevisiae deletion strains, locus YML032C, strain rad52, active compounds read low 0.992 | S. cerevisiae deletion strains, locus YML120C, strain ndi1, active compounds read low 1.01 | S. cerevisiae deletion strains, locus YML124C, strain tub3, active compounds read low 0.997 | S. cerevisiae deletion strains, locus YMR058W, strain fet3, active compounds read low 1.02 | S. cerevisiae deletion strains, locus YMR078C, strain ctf18, active compounds read low 0.979 | S. cerevisiae deletion strains, locus YMR125W, strain sto1, active compounds read low 1.03 | S. cerevisiae deletion strains, locus YMR129W, active compounds read low 1.02 | S. cerevisiae deletion strains, locus YMR205C, strain PFK2, active compounds read low 1.03 | S. cerevisiae deletion strains, locus YMR223W, strain ubp8, active compounds read low 1 | S. cerevisiae deletion strains, locus YMR231W, strain pep5, active compounds read low 1.02 | S. cerevisiae deletion strains, locus YMR263W, strain SAP30, active compounds read low 0.983 | S. cerevisiae deletion strains, locus YMR307W, strain GAS1, active compounds read low 1.08 | S. cerevisiae deletion strains, locus YNL067W, strain RPL9B, active compounds read low 0.992 | S. cerevisiae deletion strains, locus YNL071W, strain lat1, active compounds read low 1.02 | S. cerevisiae deletion strains, locus YNL128W, strain TEP1, active compounds read low 0.975 | S. cerevisiae deletion strains, locus YNL153C, strain GIM3, active compounds read low 0.992 | S. cerevisiae deletion strains, locus YNL183C, strain NPR1, active compounds read low 0.941 | S. cerevisiae deletion strains, locus YNL209W, strain ssb2, active compounds read low 1.03 | S. cerevisiae deletion strains, locus YNL233W, strain BNI4, active compounds read low 0.999 | S. cerevisiae deletion strains, locus YNL248C, strain rpa49, active compounds read low 1.02 | S. cerevisiae deletion strains, locus YNL250W, strain rad50, active compounds read low 0.975 | S. cerevisiae deletion strains, locus YNL271C, strain bni1, active compounds read low 1.01 | S. cerevisiae deletion strains, locus YNL298W, strain CLA4, active compounds read low 0.995 | S. cerevisiae deletion strains, locus YNL307C, strain MCK1, active compounds read low 0.991 | S. cerevisiae deletion strains, locus YNL322C, strain KRE1 (second series), active compounds read low 1.02 | S. cerevisiae deletion strains, locus YNL322C, strain KRE1, active compounds read low 0.989 | S. cerevisiae deletion strains, locus YNR049C, strain mso1, active compounds read low 1.02 | S. cerevisiae deletion strains, locus YNR052C, strain pop2, active compounds read low 0.991 | S. cerevisiae deletion strains, locus YOL006C, strain TOP1, active compounds read low 1.03 | S. cerevisiae deletion strains, locus YOL012C, strain htz1 2.02 | S. cerevisiae deletion strains, locus YOL147C, strain pex11, active compounds read low 0.998 | S. cerevisiae deletion strains, locus YOR001W, strain rrp6, active compounds read low 0.992 | S. cerevisiae deletion strains, locus YOR061W, strain CKA2, active compounds read low 0.973 | S. cerevisiae deletion strains, locus YOR069W, strain VPS5, active compounds read low 0.991 | S. cerevisiae deletion strains, locus YOR070C, strain gyp1, active compounds read low 1.02 | S. cerevisiae deletion strains, locus YOR080W, strain dia2, active compounds read low 1.02 | S. cerevisiae deletion strains, locus YOR083W, strain WHI5, active compounds read low 1.01 | S. cerevisiae deletion strains, locus YOR106W, strain vam3, active compounds read low 1 | S. cerevisiae deletion strains, locus YOR136W, strain idh2, active compounds read low 0.992 | S. cerevisiae deletion strains, locus YOR144C, strain elg1, active compounds read low 1 | S. cerevisiae deletion strains, locus YOR184W, strain ser1, active compounds read low 1 | S. cerevisiae deletion strains, locus YOR231W, strain MKK1, active compounds read low 0.946 | S. cerevisiae deletion strains, locus YOR265W, strain rbl2, active compounds read low 1.01 | S. cerevisiae deletion strains, locus YOR270C, strain vph1, active compounds read low 1.04 | S. cerevisiae deletion strains, locus YOR290C, strain snf2, active compounds read low 1.01 | S. cerevisiae deletion strains, locus YOR316C, strain cot1, active compounds read low 0.981 | S. cerevisiae deletion strains, locus YPL051W, strain arl3, active compounds read low 1.01 | S. cerevisiae deletion strains, locus YPL055C, strain LGE1, active compounds read low 0.981 | S. cerevisiae deletion strains, locus YPL078C, strain atp4, active compounds read low 1.01 | S. cerevisiae deletion strains, locus YPL106C, strain sse1, active compounds read low 1.02 | S. cerevisiae deletion strains, locus YPL240C, strain hsp82, active compounds read low 1.02 | S. cerevisiae deletion strains, locus YPL241C, strain CIN2, active compounds read low 0.995 | S. cerevisiae deletion strains, locus YPL256C, strain CLN2, active compounds read low 0.963 | S. cerevisiae deletion strains, locus YPR119W, strain clb2, active compounds read low 0.996 | S. cerevisiae deletion strains, locus YPR141C, strain kar3, active compounds read low 0.985 | S. cerevisiae deletion strains, locus YPR163C, strain tif3, active compounds read low 0.998 | S. cerevisiae deletion strains, locus YPR167C, strain met16, active compounds read low 1 | S. cerevisiae deletion strains, strain wtn01, active compounds read low 0.984 | S. cerevisiae strains, strain wild type, active compounds read low 0.997
